Drawing on PubChem BioAssay AID1240 (Sanford-Burnham Center for Chemical Genomics, 2008), this text covers displacement for 56 compounds.

The whole screen tested about 50,000 compounds, of which about 800 (1.6%) showed an effect of 50% or more. The list comes from a sample in which strong results are over-represented; it also holds similar structures and randomly drawn compounds.

Chain of Bcl-2-like protein 10 (Homo sapiens) (Q9HD36 whole entry, looked up): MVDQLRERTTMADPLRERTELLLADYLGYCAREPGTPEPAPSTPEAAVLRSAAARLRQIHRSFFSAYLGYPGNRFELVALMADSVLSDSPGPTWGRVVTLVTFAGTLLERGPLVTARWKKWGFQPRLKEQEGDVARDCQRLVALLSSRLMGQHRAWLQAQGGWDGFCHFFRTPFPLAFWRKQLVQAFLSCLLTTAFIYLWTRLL

This assay addresses Bcl-2-like protein 10 (Homo sapiens) (UniProt Q9HD36). Briefly: TR3 peptide-Bcl-B binding displacers, biochemical primary FP assay, phenotype converters (AID 1240).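 Also: 0% = Bcl-B with tracer peptide and DMSO and 100% = tracer peptide lacking Bcl-B.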 The note with it: GST-Bcl-B / FITC-TR3 peptide fluorescence polarization; stronger effect = higher value; compound at 3.75 mg/L. On the technique in general: Polarisation of emitted light reports the rotation of a fluorescent probe.
Regarding `Cc1ccc(-n2cc(/C=c3\sc4nc5cc(C)c(C)cc5n4c3=O)cn2)cc1C`, the displacement was -8.9%.

Turning to `Cn1c(=O)cc(-c2ccccc2)c2cc(Cl)ccc21`, the displacement was 14.7%.

On to `Cc1ccc(N=Cc2c(O)c([N+](=O)[O-])cc3oc4c(c23)CCCC4)cc1C`, for which the displacement came to -1.4%.

Take `CCc1ccccc1N1C(=O)/C(=C/c2cc(C)n(C)c2C)C(=O)NC1=S`: the displacement was 8.1%.

With `C=CCN1C(=O)/C(=C\c2ccc(OCc3ccccc3)cc2)SC1=S`, the displacement was found to be 11.4%.

For `Cc1ccc(C(=O)Nc2cccc3ccccc23)o1`, the displacement is 16.6%.

`O=c1[nH]c(=O)n(-c2ccccc2)c(O)c1C(c1cccnc1)c1c(O)n(-c2ccccc2)c(=O)[nH]c1=O`: the displacement was determined as -5%.

For `COc1ccc(N(CC(=O)NCCc2ccccc2)S(C)(=O)=O)c(OC)c1`, the displacement came to 3.4%.

As to `Cc1cc([N+](=O)[O-])ccc1NCc1cccc(C(F)(F)F)c1`, the displacement was 2.6%.

As for `CCC1=NN2C(=N)/C(=C/c3ccc(-c4ccc([N+](=O)[O-])cc4Cl)o3)C(=O)N=C2S1`, the displacement was 15.1%.

As for `O/N=C\c1ccc(-c2ccc(Cl)c(Cl)c2)o1`, the displacement turned out to be -7.3%.

Regarding `COc1cc(C(=O)Nc2ccc(Br)cn2)cc(OC)c1OC`, the displacement worked out at -1.3%.

Consider `CC1=C(C(=O)Nc2ccc(C)cc2)C(c2ccc(F)cc2)NC(=S)N1` (stereo unspecified), for which the displacement is -4.5%.

For the compound `O=C1NC(=S)S/C1=C\c1ccc(Oc2ccc([N+](=O)[O-])cn2)cc1`, the displacement amounted to 61.8%.

In the case of `O=c1oc2ccccc2cc1-c1nc(-c2ccc(Cl)c(Cl)c2)cs1`, the displacement turned out to be 61.2%.

For `N#C/C(=C\c1ccc(I)o1)c1ccccc1`, the displacement is -34%.

As for `O=C(Nc1ccc(O)c(-c2nc3ccccc3s2)c1)c1ccc2c(c1)OCCO2`, the displacement was determined as 82.5%.

For `Oc1ccccc1C=Nc1ccc2c(c1)ncn2CCn1cnc2cc(N=Cc3ccccc3O)ccc21`, the displacement came to 115%.

Turning to `O=C(COc1ccc([N+](=O)[O-])cc1)Nc1cc(C(F)(F)F)cc(C(F)(F)F)c1`, the displacement was -2.6%.

For `COc1ccc(-c2cc(C(=O)Nc3ccccc3OC)c3ccccc3n2)cc1`, the displacement was 14.2%.

As to `COC(=O)c1c(C)oc2ccc(OCc3cccc(Br)c3)cc12`, the displacement was found to be 9.3%.

As for `O=c1[nH]c(/C=C/c2ccc(OCc3ccccc3)cc2)c([N+](=O)[O-])c(=O)[nH]1`, the displacement was 114%.

With `CN1C(N)=NC(=O)C12COC(c1cccnc1)OC2` (stereo unspecified), the displacement was found to be 7.8%.

Take `Cc1ccc(-c2csc(NC(=O)c3sc4ccccc4c3Cl)n2)c(C)c1`: the displacement was 2.6%.

Take `O=C/C(=C\Nc1ccc(S(=O)(=O)CCO)cc1)c1nc2ccccc2o1`: the displacement is 9.7%.

As to `CCc1ccc(-c2csc(N3N=C(c4cccs4)CC3c3ccc(F)cc3)n2)cc1` (stereo unspecified), the displacement was 0.2%.

In the case of `O=C1OC(c2ccccc2F)=N/C1=C\c1cccc([N+](=O)[O-])c1`, the displacement is 9.9%.

For the compound `O=C(c1ccc([N+](=O)[O-])cc1)N1CCN(c2nc(-c3ccccc3)c3cc(Cl)ccc3n2)CC1`, the displacement is 17.5%.

In the case of `C/C(=N\N=C1\NC(=O)C(CC(=O)NCc2ccccc2)S1)C(C)C` (stereo unspecified), the displacement is 0.3%.

On to `CCc1ccc(/C=C(/C#N)c2nc3ccc(C)cc3[nH]2)cc1`, for which the displacement is 3.2%.

As for `CCOc1ccc(/C=C2\SC(=O)N(c3ccccc3)C2=O)cc1`, the displacement stood at -1.9%.

With `O=[N+]([O-])c1ccc(N2CCN(S(=O)(=O)c3ccccc3)CC2)cc1NCCc1ccccc1`, the displacement turned out to be 7.8%.

Consider `CC(=O)Nc1ccc2sc(C)nc2c1`, for which the displacement worked out at 12.9%.

As for `O=C(NC1CCCCCC1)c1cccc(Cl)c1`, the displacement was determined as 4.5%.

In the case of `C=CCN1C(=O)/C(=C\c2ccco2)C(C(=O)OC)=C1C`, the displacement was determined as 65.4%.

On to `C=CCn1c(O)c(C2=c3cc(Cl)ccc3=NC2=O)sc1=S`, for which the displacement is -14.2%.

As for `COc1ccc(/C=C2/SC(=O)N(CNc3ccc(Br)cc3C)C2=O)c(OC)c1`, the displacement is 31.7%.

As to `Cc1nc2cc(-c3ccc(F)cc3)[nH]n2c(=O)c1C`, the displacement was -7.3%.

On to `O=c1c2ccccc2nc(/C=C/c2ccccc2[N+](=O)[O-])n1-c1cccc2ccccc12`, for which the displacement was -7%.

With `N#C/C(=C/c1ccc(Sc2ccccc2)o1)C(=O)Nc1ccccc1`, the displacement was -22.8%.

Turning to `Cc1ccc(N2C(=O)NC(=O)/C(=C\c3ccsc3)C2=O)cc1`, the displacement was 66.1%.

As to `COc1ccc(N)cc1-n1c(C)ccc1C`, the displacement was 42.5%.

Turning to `COc1ccc(C2=C/C(=C\c3ccc(OC(C)=O)c(OC)c3)C(=O)O2)cc1`, the displacement was 39.4%.

Take `COc1ccccc1OCCOc1ccc(/C=C2/C(=O)NC(=O)N(c3ccccc3C)C2=O)cc1OC`: the displacement was 76.2%.

Regarding `Cc1ccc(C)c(NC(=O)/C=C/c2ccc(C)o2)c1`, the displacement amounted to 10.2%.

For the compound `CCOc1ccc(Br)cc1C=Nc1c(C)n(C)n(-c2ccccc2)c1=O`, the displacement came to -1.8%.

Take `CCOC(=O)C1=C(c2ccccc2)N=c2s/c(=C\c3cccc(O)c3)c(=O)n2C1c1cccc(OC)c1OC` (stereo unspecified): the displacement is 7.6%.

With `CCOc1cc(C2NC(=S)NC(C)=C2C(=O)Nc2ccc(Cl)cc2)ccc1O` (stereo unspecified), the displacement is -3.2%.

On to `CCOC(=O)C1=C(C)N=c2s/c(=C\c3cccc(OC)c3O)c(=O)n2C1c1ccccc1` (stereo unspecified), for which the displacement is -0.2%.

As to `CSc1ccc(-c2ncnn2-c2cccc(Cl)c2)cc1`, the displacement is -4.7%.

For the compound `CN(C)/C=C1\C=C2C(=O)c3ccccc3N2C1=O`, the displacement was 162%.

For the compound `CCOC(=O)C1=C(O)/C(=C/c2cccnc2)SC1=Nc1ccc(C)cc1`, the displacement was 14.8%.

Regarding `COc1ccc(-c2csc(/C(C#N)=C\c3sccc3C)n2)cc1`, the displacement was 1.8%.

For `O=C1NN(c2ccccc2)C(=O)/C1=C\C=C\c1ccccc1`, the displacement is 30.9%.

Consider `O=c1n(Cc2ccccc2Cl)c2cc(N3CCOCC3)c([N+](=O)[O-])cc2n1Cc1ccccc1Cl`, for which the displacement is -9.7%.

Consider `COc1cc(/C=C2\SC(=S)N(CC(C)C)C2=O)ccc1O`, for which the displacement was found to be 91.5%.
